PubChem BioAssay AID485313 (National Center for Advancing Translational Sciences (NCATS), 2010)
Hit rate of the full screen: of about 320,000 compounds, about 7,600 (2.4%) were called active. Not shown: some 3% with an inconclusive outcome. The list comes from a sample in which actives are over-represented; it also holds similar structures and randomly drawn compounds. A number with no mark means an inactive call. Calls come from the whole dose curve; as a rule, active = well fitted activation curve with a large enough effect; inconclusive = small, poorly fitted or top-dose-only effect; inactive = no such curve, though single readings can be large or run the other way.

test: qHTS Assay for NPC1 Promoter Activators; details: Huh7 NPC1 promoter luciferase reporter, 24 h; series mostly up to 9.22 µM; activation: at the top concentration; note: nearly all actives have a fitted effect of over 60% in size;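 for activation: reporter is driven by a mutant NPC1 promoter; % of control where 0% means no effect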
Procedure, shortened: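 Luminescence read-out of NPC1 promoter-driven luciferase in stably transfected Huh7 cells; compounds delivered in DMSO and left 24 h at 37C, 5% CO2, qHTS titration format.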
Potency is the fitted concentration of half-maximal effect.

| Compound | activation | Potency |
| --- | --- | --- |
| O=C(NNc1ncnc2c1cnn2-c1ccccc1)c1ccco1 | 1.26% | – |
| COc1ccc(S(=O)(=O)N2CCN(CC(=O)NCC3(N4CCOCC4)CCCCC3)CC2)cc1 | -1.5% | – |
| Cc1occc1-c1nnc(SCC(=O)NC2(C#N)CCCC2)n1C | -2.37% | – |
| Nc1ccn(CC(=O)N2CCN(c3ccccn3)CC2)c(=O)n1 | 15.2% | – |
| Cc1ccc(S(=O)(=O)N2CCCCC2)cc1NC(=O)[C@@H]1CCCN1C(=O)c1cccs1 | 0.681% | – |
| COc1cc(OC)c(N2CC(C(=O)Nc3cc(Cl)ccc3N3CCOCC3)CC2=O)cc1Cl (centres undefined) | -16.2% | – |
| Cc1ccc(NC(=O)CNCc2ccccn2)cc1S(=O)(=O)N(C)C | 10.9% | – |
| CCCCCCCCCCOC(=O)C[N+](C)(C)CC1CCCCC1O (centres undefined) | 2.03% | – |
| Cc1ccc(OCCC(=O)Nc2ccc(S(=O)(=O)Nc3nccs3)cc2)cc1 | -1.05% | – |
| COCc1nnc(NC(=O)c2ccc3c(c2)OCO3)s1 | – | 2.82 µM (active) |
| Clc1ccc2nc(CSc3ccccc3)cn2c1 | – | 0.501 µM (active) |
| CCNC(=O)N1CCN(S(=O)(=O)c2ccc3c(c2)OCCCO3)CC1 | 5.22% | – |
| COc1ccc(C(=O)NCc2ccc(C)cc2)cc1S(=O)(=O)N1CCCC1 | -2.7% | – |
| Cc1ccccc1C(=O)NC(=S)Nc1ccc(N2CCN(C(=O)c3ccccc3)CC2)cc1 | -5.56% | – |
| CC(C)CN(C(=O)CSc1ncnc2sccc12)C1CCS(=O)(=O)C1 (centres undefined) | -2.91% | – |
| O=C(Nc1ccccc1)c1ccc2c(c1)OCCCO2 | – | 0.501 µM (active) |
| Cc1ccn(-c2cccc(-n3ccc(C)n3)n2)n1 | – | 3.16 µM (active) |
| CCOc1ccc(NC(=S)N2CCC(NC(=O)c3ccccc3)CC2)cc1 | -3.36% | – |
| O=C(CCNS(=O)(=O)c1ccccc1C(F)(F)F)Nc1ccncc1 | -2.75% | – |
| Cc1ccn2cc(C(=O)NC3CCN(Cc4ccccc4)CC3)nc2c1 | -3.61% | – |
| Cc1ccc(NC(=O)CCC(=O)N2CCC(c3ccccc3)=N2)cc1S(=O)(=O)N1CCCCC1 | -1.45% | – |
| COc1ccc(NC(=O)CN(C)C(=O)c2cc(C3CC3)nn2-c2ccccc2)cc1 | -2.75% | – |
| Cc1ccc(-c2csc(-c3c[nH]c4ccccc34)n2)cc1 | – | 1 µM (active) |
| Cc1ccc(NC(=O)CN(C)C(=O)c2cccc(S(=O)(=O)N3CCCC3)c2)cc1 | -0.017% | – |
| COc1cc(OC)cc(-c2nnc(N(C)C(=O)c3ccncc3)s2)c1 | -5% | – |
| O=C(/C=C/NCc1ccc(F)cc1)c1ccccc1 | -4.79% | – |
| O=C(Nc1ccc(F)cc1)c1cc2c(s1)CCCC2 | – | 2.24 µM (active) |

| Compound | activation | Potency |
| --- | --- | --- |
| COc1cccc(/C=C/C(=O)Nc2ccc3c(c2)OCCO3)c1 | – | 2.51 µM (active) |
| O=C(CSC(=S)N1CCOCC1)c1cc(Br)cc(Br)c1O | -2.2% | – |
| C=CCn1c(=O)c(C(=O)Nc2ncccc2O)c(O)c2ccccc21 | 1.39% | – |
| Cc1nc(-c2ccc(NC(=O)c3cccs3)cc2)cs1 | – | 0.355 µM (active) |
| Cc1ccc(NC(=O)C2(N3CCC3=O)CCCCC2)cc1 | -6.24% | – |
| COc1ccc(-c2noc(CNC(=O)C(C)Oc3ccccc3)n2)cc1 (centres undefined) | -2.92% | – |
| CN(Cc1ccccc1)C(=O)c1ccc(COc2ccccc2)cc1 | -4.73% | – |
| CN(C)/C=C/C(=O)c1ccccc1F | 0.124% | – |
| O=c1c2ccccc2ccc2ccc(P(=O)(O)O)cc12 | -2.15% | – |
| Cc1c(C=O)n(C)n(-c2ccccc2)c1=O | -2.37% | – |
| C/C(=N\NC(=O)c1cccnc1)c1ccc(-c2ccccc2)cc1 | 2.31% | – |
| CC1CCCC(NC(=O)c2cc(-c3ccncc3)nc3ccccc23)C1C (centres undefined) | 4.76% | – |
| COc1ccc(NS(=O)(=O)c2cc(NC(=O)COc3ccccc3F)ccc2OC)cc1 | -1.42% | – |
| O=C(NC1=NCCS1)[C@H](Cc1ccccc1)N1C(=O)c2ccccc2C1=O | 1.18% | – |
| O=C(C1CC(=O)N(C2CCCC2)C1)N1CCN(c2cccc(C(F)(F)F)c2)CC1 (centres undefined) | -3.05% | – |
| COc1ccc(OCC(=O)Nc2nnc(-c3ccco3)s2)cc1 | -6.29% | – |
| COc1cc(/C=N/NC(=O)c2ccc(N3CCCC3=O)cc2)ccc1O | – | 2.51 µM (active) |
| Brc1ccc(-c2csc(N/N=C/c3ccc4c(c3)OCO4)n2)cc1 | 6.54% | – |
| N#Cc1ccc(CN2CCN(CC(=O)Nc3ccccc3C(=O)NC3CC3)CC2)cc1 | 0.497% | – |
| O=C(NCc1cccnc1)C(=O)Nc1nc(-c2ccccc2)cs1 | 26.3% | – |
| COCCN(C(=O)CSCc1ccc(C)cc1)c1c(N)n(CC(C)C)c(=O)[nH]c1=O | -2.34% | – |
| COc1ccc(C(=O)OCC(=O)c2cc(C)n(CC3CCCO3)c2C)cc1[N+](=O)[O-] (centres undefined) | 0.532% | – |
| CC(=O)c1ccc(NC(=O)CSC(=S)N2CCCC2)cc1 | 10.1% | – |
| O=C(Nc1cc2ccccc2oc1=O)C1CCCCC1 | – | 0.447 µM (active) |
| COc1cc2ccccc2cc1C(=O)Nc1ccncc1 | 16.7% | – |
| CNS(=O)(=O)c1ccc(NC(=O)Nc2ccc3c(c2)OCO3)cc1 | – | 2.51 µM (active) |
| Cc1ccc(NC(=O)Cn2c(C)csc2=O)cc1 | 13.8% | – |

| Compound | activation | Potency |
| --- | --- | --- |
| Cc1[nH][nH]c(=O)c1N=Nc1ccccc1 | 5.11% | – |
| O=C(C[n+]1cc(Br)cc2ccccc21)c1ccc(F)cc1 | -1.7% | – |
| COc1cc(F)c(C2=CC(=O)CC(C)(C)C2)cc1F | -2.64% | – |
| Cc1ccc(NC(=O)CN(C)C(=O)COC(=O)c2nccnc2N)cc1 | -1.17% | – |
| CC(=O)c1ccc(S(=O)(=O)NCCC(=O)N2CCN(c3ccccn3)CC2)cc1 | -0.622% | – |
| O=C(Nc1ccccc1N1CCCCC1)c1ccc2nccnc2c1 | -2.42% | – |
| CN(C(=O)C1CCOC1)c1nnc(-c2cccnc2)s1 (centres undefined) | 3.19% | – |
| Brc1ccc2nc(N3CCCC3)sc2c1 | – | 2 µM (active) |
| NS(=O)(=O)c1ccc(CCNC(=O)COC(=O)COc2cccc(C(F)(F)F)c2)cc1 | -6.93% | – |
| O=c1c(Cl)c(NC2CC2)cnn1-c1ccccc1 | 18.8% | – |
| Cn1c(CCN2CCCC2)nc2cc(NS(=O)(=O)c3ccccc3)ccc21 | -7.01% | – |
| Cc1ccc(OCc2cc(C(=O)N(C)CCc3ccccc3)no2)cc1C | – | 2.82 µM (active) |
| CCC1(C)CC(=O)NC1=O (centres undefined) | 0.774% [at 46.1 µM] | – |
| CCOc1ccc(NC(=O)N(CCC(C)C)C(C)c2ccco2)cc1 (centres undefined) | -0.897% | – |
| CCOC(=O)C1CCN(C(=O)c2cccc(S(=O)(=O)N(CC)c3ccccc3)c2)CC1 | -2.25% | – |
| C[C@H](NC(=O)C1CC(=O)N(c2ccc3c(c2)OCCO3)C1)C(=O)N1CCC(C(=O)O)CC1 (some centres undefined) | -3.35% | – |
| O=C(/C=C/c1ccc(N2CCOCC2)cc1)c1ccccc1 | – | 2 µM (active) |
| COc1cc(SC)ccc1C(=O)NCCOc1ccccc1Cl | – | 3.16 µM (active) |
| CCN(CC)CCCNC(=S)N(CCO)Cc1cc2cc3c(cc2[nH]c1=O)OCO3 | -0.386% | – |
| Cc1ccc(S(=O)(=O)N(C)CC(=O)NCC(c2ccc(F)cc2)N2CCOCC2)cc1 (centres undefined) | -9.26% | – |
| COC(=O)Cc1ccc(OC(=O)C2CCN(S(=O)(=O)c3ccc(OC)c(OC)c3)CC2)cc1 | -0.239% | – |
| CCCn1c(N)c(N(CCOC)C(=O)C2CCCC2)c(=O)[nH]c1=O | -2.43% | – |
| CCOc1ncccc1C(=O)OCC(=O)N1c2ccccc2CC1C (centres undefined) | -6.3% | – |
| O=C(NCCc1ccc(C(F)(F)F)cc1)c1ccc2c(c1)OCO2 | -0.0657% | – |
| COc1ccc(C(=O)N2CCN(c3ncccn3)CC2)cc1S(=O)(=O)N1CCOCC1 | -2.21% [at 1.84 µM] | – |
